Screening data from PubChem.
D3 ag – agonists of human D3 dopamine receptor. P35462. D3R DiscoveRx beta-arrestin cells, luminescence, 90 min. max activation, %. hit rate 0.58% among 410,000. AID 652048; in the data active means max activation above about 30%; further: 0% is about no effect
Target sequence (P35462 whole entry, looked up): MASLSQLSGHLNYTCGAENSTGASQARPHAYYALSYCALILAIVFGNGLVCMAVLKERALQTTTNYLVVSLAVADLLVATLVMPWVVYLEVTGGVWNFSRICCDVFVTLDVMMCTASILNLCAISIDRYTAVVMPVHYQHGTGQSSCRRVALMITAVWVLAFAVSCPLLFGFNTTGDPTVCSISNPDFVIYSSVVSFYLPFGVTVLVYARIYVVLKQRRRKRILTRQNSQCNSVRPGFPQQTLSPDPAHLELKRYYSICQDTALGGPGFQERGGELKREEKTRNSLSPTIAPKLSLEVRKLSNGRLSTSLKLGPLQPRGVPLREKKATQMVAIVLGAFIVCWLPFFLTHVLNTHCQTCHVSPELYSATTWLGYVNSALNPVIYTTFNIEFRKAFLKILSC
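Agonist mode: compounds and dopamine controls were applied to plated cells for 90 min at 37 degrees C after an overnight attachment at 1500 cells/well. Luminescent read-out followed 30 - 60 minutes at room temperature with DiscoveRx detection reagent.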
D1 antag – blocks dopamine activation of the human D1 receptor; activity change, negative = inhibition, % at 10 µM; HEK293 TREx D1 cells, calcium flux, dopamine EC80; hits give low values; AID 504652; P21728; hit rate 3.2% among 360,000; in the data active means activity change below about -30%; further: on the % scale 0 is the no-effect control and ±100 the full control effect
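Antagonism measured as reduced calcium response to an EC80 dopamine addition following 180 s compound pre-read; cells were inducible HEK293 Trex D1 plated overnight at 30 C, read kinetically at 1 cycle/sec.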
DRD3 antagonist – D3 dopamine receptor (human) antagonism; hit rate 2.5% among 360,000; D3R cells, DiscoveRx beta-arrestin luminescence, antagonist mode; hits give low values; P35462; max response, negative = inhibition, %; in the data active means max response below about -50%; inconclusive means no clear call, values can overlap the other calls; further: on the % scale 0 is the no-effect control and ±100 the full control effect
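Cells expressing the human receptor were seeded at 1500 cells/well, incubated overnight at 37 degrees C in 5% CO2, then exposed to library compounds with dopamine controls for 90 minutes at 37 degrees C before luminescent detection.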
BCR signal inh – blocks chronic active B-cell receptor signaling; Potency, µM (series often up to 46.1 µM), inactives show top-dose activity change, negative = inhibition, usual class: inhibitors; ABC-DLBCL IkBa-CBG/CBR reporter, luminescence ratio, 4 h; hit rate 0.05% among 340,000; active means well fitted inhibition curve with a large enough effect in the signal ratio, with a control signal flat, not every such curve was filed as active; inconclusive means small, poorly fitted or top-dose-only effect, or effect the other way, or a change in a side signal; the % refers to the signal ratio;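 further: potency means the concentration at half of the fitted maximal effect; plate controls were basal doxycycline-induced cells for no effect and cells given 10 µM MG132 for full effect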
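Concentration-response series (up to 46 uM) were applied to TMD8 dual-reporter cells for 4 h at 37C with doxycycline. Green/red ratio, after filter-overlap correction, defined %Activity; red signal alone was normalised to basal cells and zero luminescence.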
D1 PAM – potentiators of human D1 dopamine receptor. HEK293 TREx D1 cells, calcium flux, dopamine EC20 potentiation. hit rate 0.036% among 360,000. AID 504651. P21728. potentiation, % at 10 µM; in the data active means potentiation above about 30%; further: 0% is about no effect
D1 agonist – human D1 receptor agonism; P21728; HEK293 T-REx D1 cells, calcium flux, agonist mode; activation, % at 2 µM; hit rate 1% among 360,000; AID 504660; in the data active means activation above about 30%; further: 0% is about no effect
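Inducible HEK293 T-REx D1 cells, force-coupled to calcium signalling, were plated at 4000 cells/well with tetracycline and held overnight at 30 C. After no-wash calcium dye loading, compound-evoked calcium rise over 180 s flagged agonists.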
* hit, by the source's call; ? = inconclusive; nt = no result shown. Sampled rows, rich in hits. Any-hit rate of the full collection: about 6%.

SMILES	D3 ag	D1 antag	DRD3 antagonist	BCR signal inh	D1 PAM	D1 agonist
CCc1ccc(CNC(=O)c2ccc3nc(SCc4ccc(F)cc4)n(C)c3c2)cc1	-6.9	3.5	nt	nt	-0.5	40.1*
O=C(Oc1c(Cl)cc(Cl)c2cccnc12)c1cccc([N+](=O)[O-])c1	-29.5	-0.6	-94.4*	20.6µM*	0.8	4.3
Cc1ccccc1NC(=O)Nc1nnc([C@@H]2C[C@H](O)[C@@H](CO)O2)s1	53.9*	nt	0.0	nt	nt	nt
OCCC1CN(Cc2ccncc2)CCN1C1CCCC1 (stereo not given)	-10.7	-35.9*	-2.7	-9.3%	0.0	2.7
O=C(N/C(=C\c1cccnc1)C(=O)N1CCOCC1)c1ccco1	-0.9	-32.7*	-0.4	-4.3%	-6.5	1.1
Cc1cc(NC(=O)c2cc(CC(C)C)on2)no1	-5.9	12.4	-24.0	-3.0%	3.9	-1.6
O=S(=O)(Cc1ccccc1)N1CCC(N2CCN(c3ccccc3)CC2)CC1	68.5*	1.3	?	-0.6%	-0.1	3.1
S=C(NCc1ccccc1)NCC1COc2ccccc2O1 (stereo not given)	-35.9	-21.7	-17.4	12.7%	-12.1	5.2
O=C(Oc1cccc(C(=S)N2CCOCC2)c1)c1ccc([N+](=O)[O-])cc1[N+](=O)[O-]	-16.9	-0.7	-50.8*	-5.0%	-6.4	1.7
Cc1[nH]c(C(=O)O)c(C)c1C(=O)OC(C)C	-2.7	-53.0*	-5.0	0.2%	-5.9	0.4
OC(CN1CCN(c2ccccc2Cl)CC1)c1ccccc1 (stereo not given)	-2.3	0.0	-84.3*	-24.1%	-17.9	2.1
Cc1cc(OCCN2CCOCC2)ccc1[N+](=O)[O-]	-4.6	-12.6	-10.0	4.2%	-1.1	2.9
CC(=O)OC[C@H]1O[C@@](COC(C)=O)(O[C@H]2O[C@H](COC(C)=O)[C@@H](OC(C)=O)[C@H](OC(C)=O)[C@H]2OC(C)=O)[C@@H](OC(C)=O)[C@@H]1OC(C)=O	-5.4	nt	nt	nt	nt	nt
O=S(=O)(c1ccc(F)c(F)c1)N1CCN(Cc2ccc3c(c2)OCO3)CC1	-10.7	-7.9	-2.5	-0.6%	5.0	1.7
Oc1ccc(Cl)cc1CNC1CCCCC1	-25.4	nt	-23.6	nt	nt	nt
CCNC(=O)c1c(NC(=O)c2nc(S(=O)(=O)CC)ncc2Cl)sc2c1CCCC2	-28.2	-54.5*	nt	nt	-3.4	13.3
COc1cc(C(=O)N2CCCCC2c2cc(C(=O)Nc3ccccc3)no2)cc(OC)c1C (stereo not given)	-4.7	nt	0.2	nt	nt	nt
CC1CN(C(=O)CCC(=O)NCc2cccc(Cl)c2)c2ccccc2S1 (stereo not given)	-7.3	-31.8*	nt	nt	-8.1	4.2
CCSc1nc2nn(-c3ccccc3)c(=O)c-2c2n1CCCCC2	-6.3	17.1	15.9	?	4.0	1.0
CC(C)COc1ccc(C(=O)NCC2OCCc3ccccc32)cc1 (stereo not given)	7.4	-31.0*	nt	nt	-1.3	1.6
OCCCc1nc2n(n1)C(c1cccs1)C=C(c1ccccc1)N2 (stereo not given)	nt	1.0	nt	23.5%	nt	34.3*
CCCCN1CCc2nc(N3CCN(c4ncccn4)CC3)ncc2C1	5.3	3.0	nt	nt	0.8	0.3
CC(C)C[C@@H]1COc2cccc(N3CCC[C@H]3CO)c2S(=O)(=O)N1	2.6	nt	14.0	nt	nt	nt
CC1CCC(NC(=O)CCC(=O)N2CC(C)Oc3ccccc32)CC1 (stereo not given)	-15.7	28.2	-91.7*	-15.2%	-10.2	0.6
CCCNC(=O)c1cc(C2CCCCN2C(=O)c2cc(OC)c(C)c(OC)c2)on1 (stereo not given)	6.3	nt	7.9	nt	nt	nt
SMILES	D3 ag	D1 antag	DRD3 antagonist	BCR signal inh	D1 PAM	D1 agonist
CC(=O)c1cc(F)c(N2CCN(C(=O)COc3ccc(F)cc3)CC2)cc1C	3.7	-32.9*	348.4	8.2%	-7.2	6.6
Cc1cc(Nc2cccc([N+](=O)[O-])c2)n2c(nc3ccccc32)c1C#N	3.5	-34.8*	-93.1*	?	-7.3	26.1
Cc1cc(OCCOCCNCc2ccccc2)ccc1C(C)C	-1.2	-7.5	16.8	?	-2.9	63.0*
COc1cc(OC)c2c(C)cc(=O)oc2c1C(CCN1CCN(c2ccccc2)CC1)c1ccc2c(c1)OCO2 (stereo not given)	29.5	-79.5*	-13.3	-7.3%	-9.3	4.6
O=C1C=C(c2ccc(Oc3ccccc3)cc2)C[C@@H](c2ccc(F)cc2)C1	-8.3	nt	-72.7*	?	-1.2	4.9
N#CC1C(=O)NC(=O)C(C#N)C12CCCc1sccc12 (stereo not given)	5.0	nt	6.5	nt	nt	nt
CCC(=O)N1CCC(C)(C(=O)NCc2cccc(OC)c2)C1 (stereo not given)	3.0	nt	-2.3	nt	nt	nt
O=C(NNC(=S)NC(=O)c1ccc(Br)cc1)c1cccc([N+](=O)[O-])c1	-3.1	-4.5	-10.1	-6.0%	-1.2	32.2*
COc1ccc(OC)c(-c2cc(C(=O)Nc3c(C)nn(Cc4ccc(Cl)cc4)c3C)no2)c1	41.0*	6.8	16.4	-16.0%	3.5	3.6
CCOc1ccc(-c2noc(CCCC(=O)NC3CCCC3)n2)cc1OC	-16.0	-84.9*	-6.6	?	nt	0.1
CN(C)CCCNc1nc2cc(-c3cccc(Cl)c3)sc2c(=O)n1C	-20.5	nt	-60.0*	nt	nt	nt
CCc1ccc(NC(=O)C2CCCN(S(=O)(=O)c3ccc4c(c3)CC(C)N4C(C)=O)C2)cc1 (stereo not given)	0.9	8.5	19.9	-11.0%	-5.8	1.1
CC(C)Oc1ccc(CNC(=O)c2ccc(NC(=O)c3nsc4ccccc34)cc2)cc1	10.4	-12.1	nt	nt	-1.1	6.8
O=C(NC1CCCCC1)c1ccc(Cn2c(SCc3cccc(F)c3)nc3cccnc32)cc1	-11.5	-65.1*	nt	nt	0.4	0.4
Cc1ccc2c(c1)c(=O)c1ccccc1n2CCCC(=O)Nc1ccc(C)c(C)c1	3.5	-1.3	nt	nt	-1.1	1.9
CCOc1ccc2[nH]c3c(N4CCc5ccccc5C4)ncnc3c2c1	-13.5	1.2	9.2	?	-2.2	0.1
Cn1cc(Br)c(-c2cccc(NC(=O)CCC(=O)O)c2)n1	13.8	-36.5*	0.5	-2.5%	-3.9	1.1
O=C1c2c(-c3ccc(Br)cc3)noc2CCN1Cc1cn(-c2ccc(Cl)cc2)nn1	5.6	nt	30.2	nt	nt	nt
COc1ccc(OC)c(CCNC(=O)c2c(C)oc3ncn(C)c(=O)c23)c1	2.7	-30.6*	nt	nt	-7.2	0.7
CC1CCCCC12NC(=O)N(CC(=O)Nc1cccc(S(=O)(=O)N3CCCCC3)c1)C2=O (stereo not given)	-1.6	-52.9*	6.1	-5.7%	1.3	2.0
Brc1ccc(CSc2ncn[nH]2)cc1	1.9	-0.1	8.7	-4.3%	-3.3	1.0
CCOC(=O)c1c(NC(=O)CSc2cn(CCNC(=O)c3ccccc3OC)c3ccccc23)sc2c1CCC2	-1.6	34.2	nt	nt	-0.1	0.5
CC1(C(=O)NS(=O)(=O)c2cccc(Cl)c2)CCN1C(=O)C/C=C/c1ccccc1 (stereo not given)	0.0	nt	0.0	nt	nt	nt
